Sampled rows, rich in hits. Any-hit rate of the full collection: about 19%.
RORgamma inh = inhibitors of mouse ROR gamma transcriptional activity | P51450 | AID 2551 | Potency, µM (highest dose often 53.6 µM), for the others: top-dose activity change, negative = inhibition, actives largely listed as inhibitors | actives 5.4% (n = 310,000) | Drosophila S2 Gal4-RORgamma UAS-luciferase reporter, 20 h; further: nearly all actives have a fitted effect of over 60% in size
Target sequence (P51450 whole entry, looked up, the tested form may be a part): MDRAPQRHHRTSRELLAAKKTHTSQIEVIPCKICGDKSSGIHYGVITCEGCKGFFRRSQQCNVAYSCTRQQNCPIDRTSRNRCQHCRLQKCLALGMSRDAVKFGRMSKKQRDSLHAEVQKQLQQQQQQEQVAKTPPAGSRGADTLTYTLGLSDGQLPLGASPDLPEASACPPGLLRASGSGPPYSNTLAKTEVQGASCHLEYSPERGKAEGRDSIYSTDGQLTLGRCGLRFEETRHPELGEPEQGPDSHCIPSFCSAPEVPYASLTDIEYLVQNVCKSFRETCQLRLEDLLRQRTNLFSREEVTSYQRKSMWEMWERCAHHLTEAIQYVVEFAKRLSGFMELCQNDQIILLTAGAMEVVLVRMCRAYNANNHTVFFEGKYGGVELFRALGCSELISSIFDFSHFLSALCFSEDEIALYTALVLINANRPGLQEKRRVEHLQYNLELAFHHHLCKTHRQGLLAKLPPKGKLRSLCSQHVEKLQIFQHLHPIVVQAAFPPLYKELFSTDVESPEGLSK
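Luminescence from a UAS-regulated Photinus luciferase reporter in stably transfected Drosophila Schneider cells is measured; decreased signal marks ROR gamma inhibition. Fusion expression is induced by 700 uM copper sulfate for 20 hr.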
TDP1 inh = TDP1 (human) enzyme inhibition. Q9NUW8. actives 0.28% (n = 350,000). Potency, µM (highest dose often 130 µM), inactives show top-dose activity change, negative = inhibition, usual class: inhibitors. AID 485290. recombinant TDP1, AlphaScreen DNA substrate cleavage; further: nearly all actives have a fitted effect of over 40% in size
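Here, a 5' biotin and 3' phosphotyrosine-FITC DNA oligonucleotide reports Tdp1 activity: intact substrate bridges AlphaScreen beads, while cleavage leaves a 3' phosphate and drops signal. All incubations at room temperature.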
DT40 TDP1 no CPT = qHTS for Inhibitors of human tyrosyl-DNA phosphodiesterase 1 (TDP1): qHTS in cells in absence of CPT; DT40 Tdp1-/- hTDP1 cells, no CPT, ATP luminescence, 48 h; Potency, µM (series often up to 46.2 µM), without a hit: at the top dose activity change, negative = growth inhibition, most hits filed as inhibitors; actives 15% (n = 420,000); AID 686978, 2013; further: nearly all actives have a fitted effect of over 55% in size
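A cellular qHTS used chicken DT40 cells lacking endogenous Tdp1 but carrying stably transfected human TDP1. Compounds were applied without camptothecin, and cell growth kinetics were judged by ATP-dependent luminescence after ≥48 hr.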
TDP1 cell CPT = growth inhibition of DT40 Tdp1-/-;hTDP1 cells with camptothecin (screen for TDP1 inhibitors). chicken DT40 Tdp1-/-;hTDP1 cells + 20 nM CPT, ATP luminescence, 48 h. Potency, µM (titrated, usually from 46.2 µM), for the others: at the highest dose activity change, negative = growth inhibition, actives largely listed as inhibitors. actives 12% (n = 420,000). AID 686979; further: nearly all actives have a fitted effect of over 55% in size
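Chicken DT40 Tdp1-/- cells stably complemented with human TDP1 were seeded at 400 cells/well in medium containing 20 nM camptothecin, exposed to pin-transferred compounds, and grown at 37 °C for at least 48 hr. Viability was read as ATP luminescence.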
VP16 counter = counter-screen for ROR gamma inhibitors: Gal4-VP16 reporter; Potency, µM (doses to about 53.6 µM), inactives show at the top dose activity, negative = inhibition, usual class: inhibitors; actives 3.5% (n = 310,000); Drosophila S2 Gal4-VP16 UAS-luciferase, luminescence, 20 h;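 further: Gal4-VP16 expression switched on by copper sulfate through the metallothionein promoter; nearly all actives have a fitted effect of over 50% in size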
* marks the source's active call; other numbers are inactive results; ? = inconclusive; nt = not tested or not shown; ! = a repeat was not active; [ ] = another dose, or the depositor's remark. The call rests on the fitted dose curve; in most records, active means well fitted curve in the direction sought with a large enough effect; inconclusive means small, poorly fitted or top-dose-only effect, or another doubt; inactive means no such curve, though single readings can be large; an effect the other way counts as inactive or inconclusive. On the % scale 0 is the no-effect control and ±100 the full control effect; potency means the concentration at half of the fitted maximal effect.

SMILES | RORgamma inh | TDP1 inh | DT40 TDP1 no CPT | TDP1 cell CPT | VP16 counter
O=C(NCC(c1cccnc1)N1CCc2ccccc21)c1cccc(F)c1 (stereo not given) | nt | 4% | 21µM* | 15µM* | nt
COc1ccc(C(=O)NC(=S)Nc2ccc3[nH]c(=O)[nH]c3c2)cc1Br | nt | nt | -3% | 13% | nt
COc1ccc(Cl)cc1S(=O)(=O)Nc1cccc(-c2ccc(N3CCOCC3)nn2)c1 | nt | 4% | ? | ? | nt
Cc1ccccc1OCC(O)Cn1c2ccccc2c2ccccc21 (stereo not given) | 8% | 0% | ? | ? | ?
COc1ccc(C(=O)NC(=S)NC(C)C)cc1Br | 1.8µM* | -2% | ? | ? | 11µM*
O=C(Cc1cccs1)Nc1cc(S(=O)(=O)N2CCCCC2)ccc1Cl | nt | -3% | -18% | -18% | nt
COc1ccc(/C=C(\C)C(=O)NO)cc1 | nt | nt | -16% | 2% | nt
CCOCCCNC(=S)NNC(=O)CCn1nc(C)c(Br)c1C | 1.4µM* | 1% | -12% | 2% | 3.2µM*
N#Cc1ccc(-c2cccs2)nc1SCc1cccnc1 | -24% | 0% | 0.41µM* | 0.52µM* | -6%
N#Cc1c(-c2ccc(C(F)(F)F)cc2)cc(-c2ccccc2)[nH]c1=S | -26% | 8% | ? | ? | -7%
CCn1cc(C(=O)NCCc2ccccc2)c(=O)c2cc(S(=O)(=O)N3CCCC3)ccc21 | ? | 8% | 18µM* | ? | -2%
Cc1cc(C)nc(-n2nc(C)cc2NC(=O)c2ccc3c(c2)OCO3)n1 | -17% | -1% | nt | nt | 0%
CN(Cc1ccccc1)c1nc2c(c(=O)n(C)c(=O)n2C)n1CCSc1ncccn1 | 18% | 2% | 18µM* | 23µM* | -8%
C=C[C@](C)(O)CCC1C(=C)CC(O)C2C(C)(C)CCCC12C (stereo not given in full) | 18% | 13%[56.1 µM] | 9.2µM* | ? | -27%
O=C(CSCc1ccc(F)cc1)NCc1ccc(F)cc1 | 26% | 0% | -14% | -27% | -1%[10 µM]
COc1ccc(-c2c(C#N)c(N)nc3sc(C(=O)c4ccccc4)c(N)c23)cc1 | 37% | -2% | 23µM* | ? | 3%
Cc1c(C(=O)Nc2ccc3c(c2)OCCO3)sc2nc(-c3ccccc3)cn12 | 53% | 3% | 5.8µM* | 8.2µM* | -13%
CC1CCN(c2ncnc3c2cnn3Cc2ccc(Cl)cc2)CC1 | 24% | -6% | 18µM* | 18µM* | -3%
CSc1nc(Sc2ccc(Cl)cc2)c2ccccc2n1 | 16µM* | -6% | ? | ? | -11%
CC(=O)Nc1ccc(S(=O)(=O)NCC(CCC(=O)O)C(F)(F)F)cc1 (stereo not given) | -7% | 5% | ? | ? | -8%
N#C/C(=N\Nc1ccc(Cl)cc1)C(=N)N1CCCCCC1 | ? | -12% | -3% | 0% | -12%
O=C(COc1cccc2c1CCNC2=O)Nc1ccc(Cl)cc1 | nt | nt | ? | 18µM* | nt
CC(C)NC(=O)c1onc(CSc2ccc(C(C)C)cc2)c1C(=O)O | ? | 4% | ? | -8% | 20µM*
CCC(=O)N1Cc2cc(C(=O)NCC(F)(F)F)nc(-c3cccc(-c4cncnc4)c3)c2[C@H]1CCO | nt | nt | -3% | -8% | nt
O=C(Cn1c(=O)n(Cc2nc(-c3ccccc3)no2)c(=O)c2cc3c(cc21)OCO3)Nc1cccc(C(F)(F)F)c1 | nt | 0% | 9.2µM* | 13µM* | nt
SMILES | RORgamma inh | TDP1 inh | DT40 TDP1 no CPT | TDP1 cell CPT | VP16 counter
CCN1CCN(c2oc(-c3ccccc3C)nc2S(=O)(=O)c2ccccc2)CC1 | nt | 6% | 18µM* | ? | nt
COc1ccccc1N1CCN(C(=O)CSc2nnc3c4ccccc4n(CC(=O)O)c3n2)CC1 | ? | 1% | -18% | -11% | -10%
Cc1ccc(S(=O)(=O)N(CCC(=O)O)c2ccccc2)cc1 | 3% | 1% | 0% | -5% | -10%
Cc1ccc(NC(=O)CN(C)S(=O)(=O)c2cnc[nH]2)c(C)c1 | 4% | 5% | -15% | -8% | 4%
COc1ccc(N(CC(=O)NCCSc2ccccn2)S(=O)(=O)c2ccccc2)cc1OC | -3% | 3%[0.0935 µM] | ? | -13% | 28%
COc1ccc(NC(=O)C(NC(=O)CNC(C)=O)c2ccc(C)cc2)cc1 (stereo not given) | 27% | -1% | 3% | 2% | 3%
CCc1nnc(NC(=O)C(NS(=O)(=O)c2ccccc2)C(C)C)s1 (stereo not given) | nt | nt | -16% | -7% | nt
Cc1cc(NCCN2CCOCC2)n2nc(C)c(-c3ccccc3)c2n1 | 8.9µM* | 5% | ? | -16% | 10µM*
Cc1nc2ccccc2c2oc(C(=O)NCCCN3CC(C)CC(C)C3)cc12 (stereo not given) | -17% | 1% | -24% | ? | -2%
C#CCN(C[C@H]1[C@H](OC(=O)NCC2CCCCC2)[C@H](OC(=O)NCC2CCCCC2)C[C@@H](C(=O)OC)[C@H]1C(=O)OC)S(=O)(=O)c1ccc(C)cc1 | nt | nt | 2.9µM* | 2.9µM* | nt
O=C(CSc1nnnn1-c1cccc(Cl)c1)Nc1ccc2c(c1)CCC2 | ? | 3% | nt | nt | 8.9µM*
CCC(C)Nc1nc(C)nc2c1oc1ccccc12 (stereo not given) | -16% | 0% | 16µM* | 18µM* | ?
Cc1nc2ccc(C(=O)c3ccccc3)cc2[nH]1 | -1%[0.365 µM] | 6% | -24% | -19% | nt
COc1ccc(Br)cc1CN(C)C(C)C(=O)Nc1cc([N+](=O)[O-])ccc1OC (stereo not given) | 21% | 3% | 23µM* | ? | -20%
O=C(CCC(C(=O)O)N1C(=O)c2ccccc2C1=O)Nc1ccccc1 (stereo not given) | nt | nt | 3% | -12% | nt
CC(C)(O)C(=O)NNC(=S)NCc1ccco1 | 40% | 8% | -8% | -7% | 6%
Cc1cccc(Nc2nnc(SCC(=O)c3ccc(O)cc3O)s2)c1 | -18% | 9% | -27% | -7% | -1%
O=C(c1cccc([N+](=O)[O-])c1)n1nc(-c2ccccc2)nc1NCc1ccccc1 | 12% | 3% | 0% | -22% | -2%
COc1ccc(N(C(=O)c2ccco2)S(=O)(=O)c2ccc(F)cc2)cc1 | 31% | -3% | -12% | -13% | 26%
O=C(COc1cc2oc(=O)cc(-c3ccccc3)c2cc1Cl)NCCN1CCOCC1 | -2% | 2% | 7.3µM* | 4.1µM* | 2%
